In all, about 78,000 compounds went through this assay and about 1,800 (2.3%) were called active. Not shown: some 27% with an inconclusive outcome. Cut-off read from the data, not from the text of the source: active = inhibition above about 30%; inconclusive = mostly about 10% to 28%; inactive = weaker than that. For the sample, actives were picked, then their nearest neighbours and some compounds at random.
Biological target: Interleukin-1 receptor-like 1 (Homo sapiens) (UniProt Q01638)
Test: inhibitors of human ST2 (IL1RL1) binding to IL-33, primary screen, biochemical, AlphaLISA (AID 1259354)
Conditions: AlphaLISA ST2-Fc/biotin-IL-33 interaction, 1 h; at 17 µM, hits give high values

Sequence of Interleukin-1 receptor-like 1 (Homo sapiens) (Q01638 whole entry, looked up): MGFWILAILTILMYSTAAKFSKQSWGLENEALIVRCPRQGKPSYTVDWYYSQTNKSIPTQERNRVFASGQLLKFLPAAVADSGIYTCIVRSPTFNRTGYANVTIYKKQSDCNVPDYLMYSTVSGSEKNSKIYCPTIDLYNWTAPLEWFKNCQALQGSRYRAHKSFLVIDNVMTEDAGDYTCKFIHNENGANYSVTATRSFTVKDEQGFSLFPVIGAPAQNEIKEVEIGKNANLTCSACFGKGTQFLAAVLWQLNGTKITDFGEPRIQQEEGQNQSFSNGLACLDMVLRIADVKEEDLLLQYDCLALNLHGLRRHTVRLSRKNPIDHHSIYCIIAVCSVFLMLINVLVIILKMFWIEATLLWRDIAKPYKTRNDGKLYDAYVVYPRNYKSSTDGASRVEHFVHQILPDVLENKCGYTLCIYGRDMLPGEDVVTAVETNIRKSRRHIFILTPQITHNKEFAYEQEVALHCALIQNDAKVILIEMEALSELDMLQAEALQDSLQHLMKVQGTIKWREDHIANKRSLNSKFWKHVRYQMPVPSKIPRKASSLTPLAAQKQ

Compound | inhibition
O=c1nc2cc3[nH]c4c(=O)c5ccccc5c4[nH]c3cc2n1 | 46% (active)
Cc1cc(Cl)ccc1NC(=O)COc1ccc([N+](=O)[O-])cc1 | inactive
CN1CCCC2(CC1)CCN(C(=O)c1cc3ccccc3n(C)c1=O)CC2 | inactive
O=C1CC(c2ccccc2)=NN1c1ccc([N+](=O)[O-])cc1 | 43% (active)
Cc1cc(=O)[nH]c(SCC(=O)Nc2ccc(F)cc2)n1 | inactive
COc1ccc(NS(=O)(=O)c2ccc(Cl)cc2)cc1 | inactive
CSCc1nnc(NC(=O)c2ccc(S(=O)(=O)N3CCCc4ccccc43)cc2)o1 | inactive
Nc1nonc1-n1nnc(CN2CCCCC2)c1CN1CCCCC1 | inactive
COc1ccc(N2CN=c3s/c(=C/c4ccc([N+](=O)[O-])cc4)c(=O)n3C2)cc1 | inactive
O=C(CCCn1cnnn1)N1CCOC(c2ccc(Cl)c(Cl)c2)C1 (stereo not drawn) | inactive
N#Cc1c(SCC(=O)Nc2ccccn2)nsc1SCC(=O)Nc1ccccn1 | inactive
Cc1ccc(C(=O)Nc2ccc3nn(-c4ccccc4)nc3c2)cc1 | inactive
CCOC(=O)CSC1=C(C#N)C(c2ccccc2)CC(=O)N1 (stereo not drawn) | inactive
N#Cc1c(-n2ncnc2-c2ccc3c(c2)OCO3)sc2c1CCCC2 | 47% (active)
O=C(Nc1ccccc1)/C(=C/c1ccc2c(c1)OCO2)NC(=O)c1ccc(Br)o1 | inactive
Cc1csc(SCC(=O)N2CCC(c3cc(C(C)C)n[nH]3)CC2)n1 | inactive
Fc1cccc(CC2CN(Cc3cn[nH]c3-c3ccccc3)CCO2)c1 (stereo not drawn) | inactive
O=S(=O)(Nc1ccccc1Br)c1ccccc1 | inactive
Cn1c(=O)c2c(SCC(=O)NC3CCCC3)nc(-c3ccc(F)cc3)nc2n(C)c1=O | inactive
O=C1NN=C(c2ccccc2)/C1=C/c1ccc(-c2ccc(Cl)cc2)o1 | 49% (active)
CS(=O)(=O)n1nnc2ccccc21 | inactive
O=C(O)c1cccc(N=Cc2nc(-c3ccc(Br)cc3)oc2O)c1 | inactive

Compound | inhibition
Cc1ccc(-c2noc(CCC(=O)N(C)c3cc(Cl)ccc3C)n2)cc1 | inactive
COc1ccc(-c2cnc(N)cn2)cc1C | inactive
COc1cc(OC)cc(C(=O)Nc2cc(N3CCCS3(=O)=O)ccc2OC)c1 | inactive
CC1CC(C)CN(C2CC(=O)N(c3ccc(Br)cc3Br)C2=O)C1 (stereo not drawn) | inactive
O=C(O)c1ccc(C(=O)c2ccc([N+](=O)[O-])cc2)cc1 | inactive
N#Cc1c(N2CCCCCC2)ncc2cc3ccccc3nc12 | 37% (active)
O=C(c1ccco1)N1CCN(c2ccc([N+](=O)[O-])cc2)CC1 | inactive
O=C1NC(=O)/C(=C\c2ccc(-c3ccc(F)c(Cl)c3)o2)S1 | 34% (active)
COc1ccc(N2CCN(Cc3ccc(Br)s3)CC2)cc1 | 39% (active)
CN(C)CCCN1C(=O)C(=O)C(=C(O)c2ccc(F)cc2)C1c1ccncc1 (stereo not drawn) | inactive
c1ccc(CSc2ncc(C3NCCc4[nH]cnc43)cn2)cc1 (stereo not drawn) | inactive
COCc1cc(CNC(=O)c2csc3c2CCCC3)[nH]n1 | inactive
O=C(CN1CCCCC1)N1c2ccccc2Sc2ccc(C(F)(F)F)cc21 | inactive
COc1ccc(-c2nc3s/c(=C\C4=Cc5ccccc5OC4C)c(=O)n3n2)cc1 (stereo not drawn) | inactive
FC(F)(F)c1ccnc(NCc2cccnc2-n2ccnc2)c1 | inactive
COc1ccccc1C(=O)Nc1ccc2c(c1)NC(=O)CC2c1ncc[nH]1 (stereo not drawn) | inactive
CN(C)C(=O)c1ccc(S(=O)(=O)NC2CCCCCC2)s1 | inactive
COc1ccc(Nc2nc(Cl)nc(NCc3ccco3)n2)cc1 | inactive
Cc1cc(NC(=O)C(NS(=O)(=O)c2cccs2)C(C)C)ccc1Br (stereo not drawn) | inactive
CCOc1cc(/C=C2\C(=O)NC(=O)N(c3ccc(Br)cc3)C2=O)ccc1O | inactive
Cc1cccc(C)c1OCC(=O)Nc1ccc([N+](=O)[O-])cc1 | inactive
O=C(Nc1ccc(Cl)cc1)Nc1ccc2n(c1=O)C[C@H]1C[C@@H]2CN(C(=O)Cc2cccs2)C1 | inactive

Compound | inhibition
COc1cc(NS(=O)(=O)c2ccc3c(c2)CCN3C(=O)C2CC2)cc(OC)c1 | inactive
O=C(Nc1cccc([N+](=O)[O-])c1)c1cccc(Cl)c1Cl | inactive
CN(C)c1ccc(/C=C\c2nc3ccccc3c(=O)n2-c2ccc(C(=O)O)cc2)cc1 | inactive
COc1ccc(C2CC(c3ccc([N+](=O)[O-])cc3)=NN2)cc1 (stereo not drawn) | 30% (active)
O=C(NC1CCCCC1)N1CCC(n2cc(-c3ccccn3)nn2)CC1 | inactive
O=C(Nc1ccc([N+](=O)[O-])cc1)c1ccc(Br)cc1 | inactive
O=c1c2c(nc(SCc3ccccc3F)n1-c1ccccc1)CCS2 | inactive
O=C(CSC1=Nc2ccccc2C2=NC(Cc3ccccc3)C(=O)N12)NC1CCCCC1 (stereo not drawn) | inactive
O=C(CN1C(=O)/C(=C\c2ccc(C(F)(F)F)cc2)Sc2ccccc21)NCc1ccco1 | 32% (active)
CCC(C)(C)C1CCc2c(sc(NC(=O)c3cc(OC)c(OC)c(OC)c3)c2C(N)=O)C1 (stereo not drawn) | inactive
CSCCNC(=O)CC1C(=O)NCCN1Cc1ccccc1 (stereo not drawn) | inactive
COc1cccc(C(=O)Nc2sc3c(c2C(N)=O)CCCCCC3)c1 | inactive
Cc1ccc(Sc2c(C)nn(C(=O)c3ccc([N+](=O)[O-])cc3)c2C)cc1 | 60% (active)
Clc1ccc(-c2csc(Nc3ncccn3)n2)cc1 | inactive
CC1(c2ccccc2NC(=O)c2ccc([N+](=O)[O-])cc2)CC1 | 30% (active)
Cc1cc2oc(=O)cc(CN(C)C(C)c3ccon3)c2cc1C (stereo not drawn) | inactive
CCOc1ccc(NS(=O)(=O)c2ccc(Cl)cc2)cc1 | inactive
O=C(Nc1cccc(OCc2cc(=O)n3cc(Cl)ccc3n2)c1)c1cccs1 | inactive
O=[N+]([O-])c1ccc(O)c(C=Nc2ccc3oc(-c4ccccc4)nc3c2)c1 | inactive
Cn1c(=O)c2c(nc(Cl)n2CC(=O)NC(C)(C)C)n(C)c1=O | inactive
N/C(=N/OC(=O)c1ccc2c(c1)OCO2)c1ccc(Cl)cc1 | inactive
O=C(O)c1cc(Br)ccc1N=Cc1nc(-c2ccccc2)oc1O | inactive

Compound | inhibition
COc1ccc(-c2csc(/C(C#N)=C\c3cccnc3)n2)cc1 | 31% (active)
CCOc1ccc(-n2c(C)cc(C(=O)CN3CCC(C)CC3)c2C)cc1 | inactive
CC(=O)Nc1ccc(S(=O)(=O)NCCNc2ccc([N+](=O)[O-])cc2Cl)cc1 | inactive
COc1c(F)ccc(-c2nc(C(C)C)nn2-c2ccccn2)c1F | inactive
N#Cc1nc(COc2ccc(Cl)cc2)oc1N1CCCC1 | 73% (active)
N=C1S/C(=C\c2ccc(N3CCOCC3)cc2)C(=O)N1c1ccccc1Cl | 31% (active)
CC(C)c1ccc(Nc2c(-c3cccs3)nc3cnccn23)cc1 | inactive
COc1ccc(C2=NN3COc4ccc(Cl)cc4C3C2)cc1 (stereo not drawn) | inactive
O=C1N=C(N2CCOCC2)S/C1=C/c1ccc(F)cc1 | inactive
COc1ccc(C2C(C(=O)N3CCC(C)CC3)c3cc(OC)c(OC)cc3C(=O)N2C)cc1 (stereo not drawn) | inactive
COC(=O)c1nc2n(n1)C(c1ccc(F)cc1)C1=C(CCCC1=O)N2 (stereo not drawn) | inactive
O=C1CC2(CCCCC2)Oc2ccc(OCC(=O)N3CCOCC3)cc21 | inactive
CN1CCN(CCCNC(=O)COc2ccc3c(c2)C(=O)CC(C)(C)O3)CC1 | inactive
CCOc1ccc(NS(=O)(=O)c2ccc(NC(=O)c3ccccc3Br)cc2)cc1 | inactive
COc1ccc(NC(=O)Cn2cnc3scc(-c4ccccc4)c3c2=O)cc1Cl | inactive
COC(=O)c1cccc(-c2nccn2CCc2cccc(F)c2)n1 | inactive
CN(C)CC1(O)CCCN(C(=O)c2ccc(-n3ccnc3)cc2)CC1 (stereo not drawn) | inactive
COc1ccc(C(=O)Nc2c3c(nn2-c2ccc(F)cc2)CS(=O)C3)c(OC)c1 (stereo not drawn) | inactive
O=C(CCN1C(=O)c2ccccc2C1=O)Nc1cccc(C(F)(F)F)c1 | inactive
O=C(c1cccc(-c2ncc[nH]2)c1)N1Cc2cnn(CCO)c2C1 | inactive
O=C1CCC(C(=O)N2CCN(Cc3cccnc3)CC2)CN1CC1CCCCC1 (stereo not drawn) | inactive
CCc1c(-c2ccccc2)nc2ccccc2c1C(=O)NCC1CCCO1 (stereo not drawn) | inactive

Compound | inhibition
O=C(Nc1cccc(-c2cccc(Cl)c2)c1)C1CCN(C(=O)c2ccccc2)CC1 | inactive
COc1ccc(Nc2ccn(-c3nc(-c4ccccc4)oc3-c3ccccc3)c(=O)n2)cc1 | inactive
Clc1ccc(OCCCCN2CCOCC2)c(Br)c1 | inactive
CCOc1ccc(C(C)=O)cc1N1C(=O)C2C3C=CC(CC3)C2C1=O (stereo not drawn) | inactive
CCN(CC)S(=O)(=O)c1ccc(OC)c(NC(=O)c2cc(OC)c(OC)c(OC)c2)c1 | inactive
CCOc1ccc(-c2cc(C)n3nc(C(=O)OC)cc3n2)cc1 | inactive
Cc1ccc(N2C(=O)CC(Nc3ccc(N4CCOCC4)cc3)C2=O)c(Br)c1 (stereo not drawn) | 56% (active)
CCOc1ccc(S(=O)(=O)Nc2ccccc2C)c2cccnc12 | inactive
Cc1cc(NCCN2CCCCCC2)n2c(nc3ccccc32)c1C#N | 45% (active)
COc1ccc(-c2cc(C(F)(F)F)nc(NCc3cccnc3)n2)cc1 | inactive
Nc1ccc(Oc2ccc(Cl)cc2)cc1 | 37% (active)
N#C/C(=C\c1ccc(-c2cccc([N+](=O)[O-])c2)o1)C(=O)Nc1cccc(C(F)(F)F)c1 | 30% (active)
Cc1cc(C(=O)N(CC2CCN(C3Cc4ccccc4C3)CC2)CC2CCCO2)nc(C)n1 (stereo not drawn) | inactive
CCn1c(=O)cc(O)c2ccccc21 | 85% (active)
COc1ccc(-c2oc3ncn(Cc4ccco4)c(=N)c3c2-c2ccc(OC)cc2)cc1 | 31% (active)
COCCNC(=O)C1C2C=CC3(CN(Cc4ccccc4Cl)C(=O)C13)O2 (stereo not drawn) | inactive
COc1cc2c(C(=O)N3CCCC3)cn(C)c(=O)c2cc1OC | inactive
O=C(c1cscn1)N1CCCC(CCc2ccccc2C(F)(F)F)C1 (stereo not drawn) | inactive
Clc1ccc(OCCN2CCCCCC2)cc1 | inactive
O=[N+]([O-])c1cccc(-c2noc([C@@H]3C[C@@H](O)CN3Cc3ccc(C(F)(F)F)cc3)n2)c1 | inactive
